HCV inh – inhibitors of hepatitis C virus infection; Huh7.5.1 HCVcc-Cre infection, luciferase reporter, 44 h; Potency, µM (titrated, usually from 41.8 µM), inactives show at the top dose activity change, negative = inhibition, most hits filed as inhibitors; hit rate 3.4% among 340,000; note: potency is the fitted concentration of half-maximal effect
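A cell-based infection assay in which seeded cells (1,000 per well) receive test compound after 4 h, are inoculated with HCVcc-Cre at approximately 0.5 moi, and are incubated 44 h before luminescence detection.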
FBPA Giardia inh – Giardia lamblia aldolase inhibition | A8B2U2 | purified Giardia FBPA | Potency, µM (doses to about 59.6 µM), without a hit: top-dose activity, negative = inhibition, hits mostly inhibitors | hit rate 0.71% among 290,000; note: potency is the fitted concentration of half-maximal effect; nearly all actives have a fitted effect of over 55% in size
Target sequence (A8B2U2 whole entry, looked up): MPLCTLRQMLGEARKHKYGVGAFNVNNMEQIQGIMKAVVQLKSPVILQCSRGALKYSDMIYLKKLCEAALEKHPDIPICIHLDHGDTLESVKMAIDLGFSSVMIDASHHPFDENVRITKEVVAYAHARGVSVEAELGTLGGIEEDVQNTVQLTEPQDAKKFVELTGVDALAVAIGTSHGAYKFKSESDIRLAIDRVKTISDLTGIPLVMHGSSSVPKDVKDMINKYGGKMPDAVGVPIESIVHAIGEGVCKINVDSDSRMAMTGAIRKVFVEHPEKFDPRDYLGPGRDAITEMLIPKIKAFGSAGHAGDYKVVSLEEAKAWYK
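Giardia FBPA (40 nM reagent) was preincubated 10 min at RT with compound (up to 57.5 uM final), then substrate plus GAPDH/TPI/NAD/arsenate coupling system with diaphorase/resazurin was added; resorufin fluorescence (525/598 nm) was read after 20 min.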
LASV entry inh – Lassa virus entry inhibition; hit rate 1.2% among 300,000; Potency, µM (doses to about 37.9 µM), without a hit: top-dose activity change, negative = inhibition, usual class: inhibitors; Lassa virus pseudotype entry inhibition, cell reporter; calls by dose curve; tested in HEK293 cells; note: potency is the fitted concentration of half-maximal effect; nearly all actives have a fitted effect of over 50% in size
MARV entry inh – inhibitors of Marburg virus binding or cell entry | Potency, µM (top dose mostly 37.8 µM), without a hit: at the highest dose activity change, negative = inhibition, actives largely listed as inhibitors | Marburg virus pseudotyped entry inhibition, cell reporter | hit rate 1.8% among 300,000; calls by dose curve; tested in HEK293 cells; note: potency is the fitted concentration of half-maximal effect
HCMV inh – human cytomegalovirus inhibition; activity change, negative = inhibition, % at 57.5 µM; hit rate 4.5% among 410,000; AID 1259415; HFF cells, HCMV-luciferase reporter, 72 h; stronger effect = lower value; in the data active = activity change below about -60%; inconclusive = no clear call, values can overlap the other calls; inactive = above about -39%
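Luciferase read-out from HCMV-luciferase-infected HFFs (MOI 1 PFU/cell) 72 h post infection at 37C; compounds added after 16 h cell attachment; activity normalized between buffer-only basal and Salinomycin (10uM) inhibitor controls.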
FMDV inh – foot and mouth disease virus antiviral activity | FMDV antiviral cell-based qHTS | Potency, µM (top dose mostly 57.9 µM), for inactives: at the highest dose activity change, negative = inhibition, hits mostly inhibitors | hit rate 1.2% among 410,000; calls by dose curve; tested in HEK293T cells; note: read-out not given here; potency is the fitted concentration of half-maximal effect; nearly all actives have a fitted effect of over 45% in size
* marks the source's active call; other numbers are inactive results; [ ] = remark or other dose. Compounds with a hit are over-represented: about 8.3% of the library has one in this group of screens. Unless noted, calls come from the whole dose curve; as a rule, active = well fitted curve in the direction sought with a large enough effect; inconclusive = small, poorly fitted or top-dose-only effect, or another doubt; inactive = no such curve, though single readings can be large; an effect the other way counts as inactive or inconclusive. % is set by controls: 0 for no effect and ±100 for the full control effect.

How did CN1CCN(CCCN2c3ccccc3Sc3ccc(Cl)cc32)CC1 do in these assays?
HCV inh: inconclusive; FBPA Giardia inh: inconclusive; LASV entry inh: 9.2µM*; MARV entry inh: 10.3µM*; HCMV inh: -28.7; FMDV inh: inconclusive

How did COc1ccc(NC(=O)CSc2nc3c(sc4ccccc43)c(=O)n2CCCN2CCCC2)cc1 do in these assays?
HCV inh: 2.51µM*; FMDV inh: -4.5%

How did Cc1nn(Cc2ccc(F)cc2)c2sc(C(=O)Nc3ccc(N4CCOCC4)cc3N3CCOCC3)cc12 do in these assays?
HCV inh: inconclusive; FBPA Giardia inh: -9.9%; LASV entry inh: inconclusive; MARV entry inh: inconclusive; HCMV inh: -67.2*; FMDV inh: 0.0%

Results for Oc1c(N=NC(=S)Nc2ccccc2F)c2ccccc2n1Cc1ccc(Cl)cc1 ?
HCV inh: inconclusive; FBPA Giardia inh: 5.8%; LASV entry inh: inconclusive; MARV entry inh: inconclusive; HCMV inh: 71.9; FMDV inh: -13.2%

How did O=C(Nc1ccc2c(c1)CN(Cc1ccc(CO)o1)CC2)c1ccc(C(F)(F)F)cc1 do in these assays?
HCV inh: 11.2µM*; LASV entry inh: inconclusive; MARV entry inh: inconclusive; HCMV inh: inconclusive; FMDV inh: 0.0%

How did CCc1noc(-c2ccc(NCc3ccccc3)c([N+](=O)[O-])c2)n1 do in these assays?
LASV entry inh: 3.2%[46.1 µM]; MARV entry inh: inconclusive; HCMV inh: 45.0; FMDV inh: 18.8%

Results for COc1ccc(Oc2ncc3ncc(=O)n(C[C@H]4CCCO4)c3n2)cc1 ?
FBPA Giardia inh: -26.9%; FMDV inh: -6.3%

Results for COc1cccc(-c2c(NC(=O)c3ccco3)oc3ccccc3c2=O)c1 ?
HCV inh: 0.316µM*; FBPA Giardia inh: -1.3%; HCMV inh: -17.8; FMDV inh: -14.2%

Results for COc1ccc(CCNc2nc3ccccc3c3nc(-c4cccc(C)c4)nn23)cc1OC ?
MARV entry inh: 13.7%[46.1 µM]; HCMV inh: 174.5; FMDV inh: 12.0%

What do the screens show for `Cc1cccc(NC(=O)CSc2nnc(CNC(=O)c3c(F)cccc3Cl)o2)c1C`?
LASV entry inh: -24.2%[46.1 µM]; MARV entry inh: -7.5%[46.1 µM]; HCMV inh: -3.6; FMDV inh: -3.0%

Results for CCCn1c(-c2ccc(F)cc2)nc2c(N3CCC(N(C)C)C3)nc(C)nc21 (centres undefined) ?
FBPA Giardia inh: 2.3%

Results for Cc1cc(C)c2nc(C)cc(Nc3ccc(C(=O)NCCO)cc3)c2c1 ?
HCV inh: -12.5%; FBPA Giardia inh: -3.2%; LASV entry inh: -27.5%[46.1 µM]; MARV entry inh: 11.2µM*; HCMV inh: -91.0*; FMDV inh: -24.2%

Results for COc1ccc(-c2cc(=O)c3cc(F)ccc3[nH]2)cc1 ?
HCV inh: 2.0%; FBPA Giardia inh: -6.3%[89.2 µM]; LASV entry inh: -6.5%; MARV entry inh: 9.0%; HCMV inh: -12.1; FMDV inh: -21.1%

Results for CCN1CCN(c2ccc(NC(=O)COc3ccc(Cl)cc3C)cc2)CC1 ?
HCV inh: 10µM*; HCMV inh: inconclusive; FMDV inh: inconclusive

How did CCOC(=O)C1=C(CSc2nc(C)cc(C)c2C#N)OC(N)=C(C#N)[C@H]1c1cccs1 do in these assays?
MARV entry inh: -28.8%[46.1 µM]

How did COCCn1c(C)cc(C(=O)COc2nc3ccccc3nc2C)c1C do in these assays?
HCV inh: inconclusive; FBPA Giardia inh: 0.2%; LASV entry inh: -27.6%; MARV entry inh: inconclusive; HCMV inh: -85.5*; FMDV inh: -28.5%

What do the screens show for `COc1ccc(-c2nnc(-c3ccc(Br)o3)o2)cc1OC`?
HCV inh: -16.5%; FBPA Giardia inh: 2.7%; LASV entry inh: 3.0%; MARV entry inh: 21.5%; HCMV inh: -107.1*; FMDV inh: 33.5%

How did COc1ccc(CCNC(=S)Nc2cc(C)ccc2C)cc1 do in these assays?
HCV inh: inconclusive; FBPA Giardia inh: -2.0%; LASV entry inh: 4.1%; MARV entry inh: -24.0%; HCMV inh: inconclusive; FMDV inh: -24.9%

Results for COCCC1CCCCN1C(=O)c1cc(COc2ccc(-n3cncn3)cc2)on1 (centres undefined) ?
HCV inh: 10µM*; LASV entry inh: inconclusive; MARV entry inh: inconclusive; HCMV inh: -74.0*; FMDV inh: inconclusive

How did CCCOc1ccc(C(=O)NNC(=S)NC(=O)CC)cc1 do in these assays?
HCV inh: inconclusive; FBPA Giardia inh: 20.7%; LASV entry inh: 14.6µM*; MARV entry inh: inconclusive; HCMV inh: -62.1*; FMDV inh: -10.7%

Results for CN(C)S(=O)(=O)c1ccc(NC(=S)NC(=O)Cc2ccccc2)cc1 ?
HCV inh: 9.0%; FBPA Giardia inh: -0.3%; LASV entry inh: 23.3%[46.1 µM]; MARV entry inh: -0.7%[46.1 µM]; HCMV inh: -62.7*; FMDV inh: -16.8%

Results for COc1ccc(OC)c(NC(=O)c2cc3c(s2)-c2ccccc2SC3)c1 ?
LASV entry inh: 12.3%[46.1 µM]; MARV entry inh: 2.0%[46.1 µM]; HCMV inh: 1.0; FMDV inh: -2.6%

Results for O=C(/C=C/c1ccccc1Cl)c1ccc(O)cc1 ?
HCV inh: 6.2%; FBPA Giardia inh: -0.6%; LASV entry inh: -19.7%; MARV entry inh: inconclusive; HCMV inh: 5.3; FMDV inh: 13.4%

Results for COc1ccc2nc3cc(Cl)ccc3c(C#N)c2c1 ?
HCV inh: 11.2%; FBPA Giardia inh: -7.5%; LASV entry inh: 25.2%; MARV entry inh: -1.3%[46.1 µM]; HCMV inh: -21.3; FMDV inh: 12.2%

How did CCCc1ccc(S(=O)(=O)N2CCC(Oc3ccc(-n4cnnn4)cc3)CC2)cc1 do in these assays?
LASV entry inh: inconclusive; MARV entry inh: -1.9%[46.1 µM]; HCMV inh: -37.2; FMDV inh: -18.1%

What do the screens show for `CC(C)C[C@H](NC(=O)c1nc[nH]c1C(=O)N1CCN(C(=O)OC(C)(C)C)CC1)C(=O)OC(C)(C)C`?
HCV inh: inconclusive; FBPA Giardia inh: -21.1%; HCMV inh: -96.0*; FMDV inh: -16.5%

What do the screens show for `COc1cccc(C(C)(O)c2nc(-c3ccc4ccccc4c3)cs2)c1` (centres undefined)?
HCMV inh: -33.4; FMDV inh: 0.0%

Results for CCOc1cc(CNCCSc2nnnn2-c2ccccc2)cc(Cl)c1OC ?
LASV entry inh: 21.6%[46.1 µM]; MARV entry inh: inconclusive; HCMV inh: 2.4; FMDV inh: -17.7%

Results for CCN1C(=O)[C@@H]2[C@@H](c3ccc(-c4ccc(OC)cc4)cc3)N3CCCC[C@@]3(C(=O)OC)[C@@H]2C1=O ?
HCV inh: 3.16µM*; HCMV inh: 26.1; FMDV inh: -2.8%

Screens from PubChem BioAssay.
